# Source: PubChem BioAssay (NCATS)
# “And” between values parts separate entries of the source, which are not always exact repeats. Identical values can stand only once. Results filed as inconclusive are left out. The source made the active and inactive calls. Unless noted, the call rests on the fitted dose curve. Numbered stars: 1 amine (or outer) side, 2 acyl side, 3 side chain; on linkers, the order of the positions; unused ones are H or OH. Bridge positions count the residues as written; N and C are the ends. Square brackets hold non-standard residues; d marks the D form. Peptide text beside a SMILES is read from it. I, II: the chains in the order shown. Actinocin(9to1) = Cc1c2oc3c(C)ccc(C(=O)[*:1])c3nc-2c(C(=O)[*:2])c(N)c1=O; NMeV = CN[C@H](C(=O)O)C(C)C; Sar = CNCC(=O)O
# Molecular target: Androgen receptor (Homo sapiens) (UniProt P10275)
# Sequence (P10275 whole entry, looked up): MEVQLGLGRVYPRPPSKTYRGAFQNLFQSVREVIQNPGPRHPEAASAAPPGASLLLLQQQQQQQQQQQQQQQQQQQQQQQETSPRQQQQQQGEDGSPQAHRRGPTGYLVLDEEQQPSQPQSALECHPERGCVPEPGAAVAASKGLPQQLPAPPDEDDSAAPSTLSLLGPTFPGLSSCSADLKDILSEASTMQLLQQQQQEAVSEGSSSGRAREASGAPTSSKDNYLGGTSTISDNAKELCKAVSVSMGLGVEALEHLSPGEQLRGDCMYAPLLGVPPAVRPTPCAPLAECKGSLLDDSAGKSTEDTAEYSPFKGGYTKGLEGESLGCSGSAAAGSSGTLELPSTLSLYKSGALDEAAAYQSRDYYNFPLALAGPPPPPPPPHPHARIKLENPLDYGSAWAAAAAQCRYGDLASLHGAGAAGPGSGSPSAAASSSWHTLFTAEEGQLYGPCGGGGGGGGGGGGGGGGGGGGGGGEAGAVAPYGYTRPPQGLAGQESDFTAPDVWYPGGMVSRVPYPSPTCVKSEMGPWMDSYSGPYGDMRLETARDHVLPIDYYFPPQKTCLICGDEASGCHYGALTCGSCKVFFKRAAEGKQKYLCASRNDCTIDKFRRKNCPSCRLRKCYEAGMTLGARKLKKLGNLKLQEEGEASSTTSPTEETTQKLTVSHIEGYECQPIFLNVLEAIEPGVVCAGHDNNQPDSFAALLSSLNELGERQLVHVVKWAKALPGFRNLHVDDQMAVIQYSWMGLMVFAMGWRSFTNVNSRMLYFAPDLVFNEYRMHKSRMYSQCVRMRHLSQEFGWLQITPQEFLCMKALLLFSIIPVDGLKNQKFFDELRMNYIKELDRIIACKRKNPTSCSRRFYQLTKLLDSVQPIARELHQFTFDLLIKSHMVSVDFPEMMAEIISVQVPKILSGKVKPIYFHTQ
# Experiment: qHTS assay for small molecule agonists of androgen receptor signaling (AID 588515; active means well fitted curve in the direction sought with a large enough effect in the signal ratio, with a control signal flat; the % refers to the signal ratio; further: on the % scale 0 is the no-effect control and ±100 the full control effect)
# Conditions: AR-UAS-bla HEK293, beta-lactamase ratio, agonist 16 h; stronger effect = higher value
# In short: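 EC50 and efficacy came from Hill fits of titrations (up to 92 uM) normalized to 30 nM R1881 as 100% and DMSO as 0%. Compound exposure was 16 h at 37 C on AR-UAS-bla HEK293 cells, with a 405/460/530 nm CCF4 fluorescence read.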
row,Structure (SMILES),activation
1,O=C1OC(c2ccc(O)cc2)(c2ccc(O)cc2)c2ccccc21,-5.75% (inactive)
2,Cc1cc(=O)n(-c2ccccc2)n1C,-8.07% (inactive)
3,CCCCCCc1ccc(O)cc1O,-17.1% (inactive)

# Molecular target: Bile acid receptor (Homo sapiens) (UniProt Q96RI1)
# Sequence (Q96RI1 whole entry, looked up): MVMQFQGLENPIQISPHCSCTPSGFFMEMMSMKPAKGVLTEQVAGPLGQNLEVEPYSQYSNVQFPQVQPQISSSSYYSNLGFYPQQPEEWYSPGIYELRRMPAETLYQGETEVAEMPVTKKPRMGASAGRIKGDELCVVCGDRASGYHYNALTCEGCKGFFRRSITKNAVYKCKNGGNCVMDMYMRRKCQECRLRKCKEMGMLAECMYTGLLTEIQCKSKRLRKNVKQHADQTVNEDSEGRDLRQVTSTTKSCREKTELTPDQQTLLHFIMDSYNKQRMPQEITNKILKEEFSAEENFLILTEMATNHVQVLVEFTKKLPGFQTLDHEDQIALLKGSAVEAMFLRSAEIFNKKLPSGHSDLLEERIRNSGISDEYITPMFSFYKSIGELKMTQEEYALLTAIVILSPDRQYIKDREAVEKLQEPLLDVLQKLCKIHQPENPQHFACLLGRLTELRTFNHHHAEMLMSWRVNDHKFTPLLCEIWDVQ
# Experiment: qHTS assay for small molecule antagonists of farnesoid X receptor signaling (AID 588526); further: potency means the concentration at half of the fitted maximal effect; on activity change, negative = inhibition: on the % scale 0 is the no-effect control and ±100 the full control effect
# Conditions: HEK293T FXR-UAS-bla, beta-lactamase ratio, antagonist mode; series mostly up to 76.7 µM; activity change, negative = inhibition: at the top concentration
# In short: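 Beta-lactamase reporter antagonist mode: HEK293T FXR-UAS-bla cells, titrated compound, CDCA stimulation, 16 h 37 C, CCF4 dye 2 h RT. Data normalized to CDCA 50 uM and DMSO; Hill-fit IC50.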
Structure (SMILES),"activity change, negative = inhibition",Potency
CN(C)/N=N/c1nc[nH]c1C(N)=O,-20.6% (inactive),–
O=C(O)CCCCC(=O)O,-2.47% (inactive),–
Cc1cc(=O)n(-c2ccccc2)n1C,-0.94% (inactive),–
CC(O)C(=O)O (centres undefined),2.09% (inactive),–
CC/C(=C(/CC)c1ccc(O)cc1)c1ccc(O)cc1,–,44.7 µM (active) and 39.8 µM (active)
Nc1ccc(C(=O)O)cc1,3.7% (inactive),–
CN(C)C(=S)SC(=S)N(C)C,-3.17% (inactive),–
O=c1ccc2ccccc2o1,–,inactive

# Molecular target: Glucocorticoid receptor (Homo sapiens) (UniProt P04150)
# Sequence (P04150 whole entry, looked up): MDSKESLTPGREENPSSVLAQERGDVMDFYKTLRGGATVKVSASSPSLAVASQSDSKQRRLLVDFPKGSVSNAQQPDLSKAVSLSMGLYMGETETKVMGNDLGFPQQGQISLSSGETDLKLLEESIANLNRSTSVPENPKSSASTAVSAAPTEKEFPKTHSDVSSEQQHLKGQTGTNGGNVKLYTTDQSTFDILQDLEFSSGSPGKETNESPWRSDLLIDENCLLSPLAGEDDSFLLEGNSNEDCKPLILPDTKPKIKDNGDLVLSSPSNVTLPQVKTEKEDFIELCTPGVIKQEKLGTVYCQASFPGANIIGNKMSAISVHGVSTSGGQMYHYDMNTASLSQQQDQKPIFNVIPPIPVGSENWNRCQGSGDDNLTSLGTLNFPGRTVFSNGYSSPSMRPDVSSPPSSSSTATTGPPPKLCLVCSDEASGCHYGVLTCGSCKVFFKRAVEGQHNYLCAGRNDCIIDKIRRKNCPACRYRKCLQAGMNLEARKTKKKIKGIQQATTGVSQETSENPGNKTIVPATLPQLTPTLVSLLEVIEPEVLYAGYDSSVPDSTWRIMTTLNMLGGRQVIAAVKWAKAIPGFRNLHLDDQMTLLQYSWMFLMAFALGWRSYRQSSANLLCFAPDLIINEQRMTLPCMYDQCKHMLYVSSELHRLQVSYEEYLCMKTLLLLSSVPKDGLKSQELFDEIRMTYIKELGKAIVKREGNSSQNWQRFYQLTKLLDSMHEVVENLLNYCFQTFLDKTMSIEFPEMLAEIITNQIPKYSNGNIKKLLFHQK
# Experiment: qHTS assay for small molecule agonists of glucocorticoid receptor signaling (AID 588532; active means well fitted curve in the direction sought with a large enough effect in the signal ratio, with a control signal flat; the % refers to the signal ratio;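 further: 100% = dexamethasone at 0.1 µM and 0% = DMSO only wells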)
# Conditions: HeLa MMTV-bla, beta-lactamase ratio, agonist, 18 h; stronger effect = higher value; percent of dexamethasone control, DMSO zero
# In short: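 Quantitative HTS using CellSensor MMTV-bla HeLa cells in charcoal/dextran-treated serum; compounds tested up to 92 uM. After 18 h at 37 C, CCF4 dye reported reporter induction.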
row,Structure (SMILES),activation
1,CN(C)/N=N/c1nc[nH]c1C(N)=O,-5.55% (inactive)
2,O=C(O)CCCCC(=O)O,6.23% (inactive)
3,C=C(CC)C(=O)c1ccc(OCC(=O)O)c(Cl)c1Cl,-8.92% (inactive)
4,NC(=NCCCCCCN=C(N)/N=C(\N)Nc1ccc(Cl)cc1)/N=C(\N)Nc1ccc(Cl)cc1,-3.44% (inactive) and 1.22% (inactive)
5,CCCCCCc1ccc(O)cc1O,-1.17% (inactive) and 14.5% (inactive)
6,CC/C(=C(/CC)c1ccc(O)cc1)c1ccc(O)cc1,-20.1% (inactive)
7,Nc1ccc(C(=O)O)cc1,-1.78% (inactive)
8,COC1=CC(=O)C[C@@H](C)[C@]12Oc1c(Cl)c(OC)cc(OC)c1C2=O,-8.46% (inactive)

# Molecular target: Glucocorticoid receptor (Homo sapiens) (UniProt P04150)
# Experiment: qHTS assay for small molecule antagonists of glucocorticoid receptor signaling (AID 588533; active means well fitted inhibition curve with a large enough effect in the signal ratio, with a control signal flat, not every such curve was filed as active; the % refers to the signal ratio;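 further: cells stimulated with 2 nM dexamethasone as agonist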; further: potency means the concentration at half of the fitted maximal effect; on activity change, negative = inhibition: on the % scale 0 is the no-effect control and ±100 the full control effect)
# Conditions: HeLa MMTV-bla, GRE beta-lactamase ratio, antagonist mode, 18 h; series mostly up to 76.8 µM; activity change, negative = inhibition: at the top concentration
# In short: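 Antagonist-mode qHTS: compound titrations added to GRE-bla HeLa cells, then dexamethasone 2 nM final; 18 h, 37 C. CCF4 FRET fluorescence normalized to dexamethasone and DMSO; IC50 from Hill fit.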
Structure (SMILES),"activity change, negative = inhibition",Potency
CC(C)(Oc1ccc(Cl)cc1)C(=O)O,10.4% (inactive),–
O=C(O)CCCCC(=O)O,-11.1% (inactive),–
C[C@H]1C[C@H]2[C@@H]3CCC4=CC(=O)C=C[C@]4(C)[C@@]3(Cl)[C@@H](O)C[C@]2(C)[C@@]1(O)C(=O)CO,4.04% (inactive),–
CCCCCCc1ccc(O)cc1O,–,inactive
Oc1c(I)cc(Cl)c2cccnc12,–,28.2 µM (active)
Nc1ccc(C(=O)O)cc1,-2.57% (inactive),–
"Cc1c2oc3c(C)ccc(C(=O)N[C@@H]4C(=O)N[C@H](C(C)C)C(=O)N5CCC[C@H]5C(=O)N(C)CC(=O)N(C)[C@@H](C(C)C)C(=O)O[C@@H]4C)c3nc-2c(C(=O)N[C@@H]2C(=O)N[C@H](C(C)C)C(=O)N3CCC[C@H]3C(=O)N(C)CC(=O)N(C)[C@@H](C(C)C)C(=O)O[C@@H]2C)c(N)c1=O (I: T[dV]P[Sar][NMeV] / II: T[dV]P[Sar][NMeV]; ester I:1-I:C, II:1-II:C; linker I:N-II:N via Actinocin(9to1))",–,126 nM (active) and 112 nM (active)
CN(C)C(=S)SC(=S)N(C)C,-5.06% (inactive),–

# Test system: not listed separately
# Experiment: qHTS assay for small molecule antagonists of peroxisome proliferator-activated receptor delta signaling (AID 588535; active means well fitted inhibition curve with a large enough effect in the signal ratio, with a control signal flat, not every such curve was filed as active; the % refers to the signal ratio; further: potency means the concentration at half of the fitted maximal effect;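 on max response: cells co-treated with a PPAR-delta agonist as stimulator during compound exposure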)
# Conditions: HEK293T PPARd-UAS-bla, beta-lactamase FRET ratio, 18 h; 460 nm channel
# In short: (§1)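 HEK293T PPAR-delta-UAS-bla cells, 4000/well, 2% charcoal/dextran FBS; 5 h 37 C; cpd titration; 18 h 37 C; CCF4 2 h RT; FI 460/530 nm; Hill fit → IC50, efficacy.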
row,Structure (SMILES),max response
1,CN(C)/N=N/c1nc[nH]c1C(N)=O,24%
2,CC(O)C(=O)O (centres undefined),-0.0545%
3,COc1cccc2c1C(=O)c1c(O)c3c(c(O)c1C2=O)C[C@@](O)(C(=O)CO)C[C@@H]3O[C@H]1C[C@H](N)[C@H](O)[C@H](C)O1,-92.6%
4,Nc1ccc(C(=O)O)cc1,41.6%
5,C=CCc1ccc(O)c(OC)c1,11.6% and 2.37%
6,CN(C)C(=S)SC(=S)N(C)C,6.78%

# Molecular target: Peroxisome proliferator-activated receptor delta (Homo sapiens) (UniProt Q03181)
# Sequence (Q03181 whole entry, looked up): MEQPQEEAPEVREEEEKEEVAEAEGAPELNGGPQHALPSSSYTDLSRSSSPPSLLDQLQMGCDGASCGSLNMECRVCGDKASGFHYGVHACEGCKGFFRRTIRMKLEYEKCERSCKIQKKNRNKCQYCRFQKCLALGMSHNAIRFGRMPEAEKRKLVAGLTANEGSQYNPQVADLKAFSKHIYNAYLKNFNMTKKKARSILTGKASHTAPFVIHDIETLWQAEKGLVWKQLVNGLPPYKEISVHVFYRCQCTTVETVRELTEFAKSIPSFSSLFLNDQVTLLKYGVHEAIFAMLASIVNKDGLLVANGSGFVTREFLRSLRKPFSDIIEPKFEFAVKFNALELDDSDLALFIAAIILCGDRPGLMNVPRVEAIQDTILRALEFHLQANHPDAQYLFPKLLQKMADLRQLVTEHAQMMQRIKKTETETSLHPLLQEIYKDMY
# Experiment: as above
# Conditions: HEK293T PPARd-UAS-bla, beta-lactamase FRET ratio, 18 h; series mostly up to 76.7 µM; activity change, negative = inhibition: at the top concentration
# In short: as §1
Structure (SMILES),"activity change, negative = inhibition",Potency
CN(C)/N=N/c1nc[nH]c1C(N)=O,-12.3% (inactive),–
CC(O)C(=O)O (centres undefined),-10.8% (inactive),–
COc1cccc2c1C(=O)c1c(O)c3c(c(O)c1C2=O)C[C@@](O)(C(=O)CO)C[C@@H]3O[C@H]1C[C@H](N)[C@H](O)[C@H](C)O1,–,1.41 µM (active)
Nc1ccc(C(=O)O)cc1,15.4% (inactive),–
C=CCc1ccc(O)c(OC)c1,–,inactive
CN(C)C(=S)SC(=S)N(C)C,4.22% (inactive),–

# Molecular target: Peroxisome proliferator-activated receptor gamma (Homo sapiens) (UniProt P37231)
# Sequence (P37231 whole entry, looked up): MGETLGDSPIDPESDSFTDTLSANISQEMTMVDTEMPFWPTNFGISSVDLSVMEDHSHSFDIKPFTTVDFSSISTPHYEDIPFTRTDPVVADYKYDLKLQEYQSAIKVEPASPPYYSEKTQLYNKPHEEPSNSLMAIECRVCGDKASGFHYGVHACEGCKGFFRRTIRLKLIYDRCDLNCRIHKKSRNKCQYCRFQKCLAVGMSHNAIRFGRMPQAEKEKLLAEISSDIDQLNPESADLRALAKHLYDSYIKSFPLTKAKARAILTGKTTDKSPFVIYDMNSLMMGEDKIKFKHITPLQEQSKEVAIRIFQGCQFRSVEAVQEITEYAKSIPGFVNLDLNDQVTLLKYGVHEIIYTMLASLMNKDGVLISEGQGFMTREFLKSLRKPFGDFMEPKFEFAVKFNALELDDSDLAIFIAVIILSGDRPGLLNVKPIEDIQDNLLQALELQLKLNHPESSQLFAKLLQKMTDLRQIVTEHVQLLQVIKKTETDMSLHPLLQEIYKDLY
# Experiment: qHTS assay for small molecule agonists of peroxisome proliferator-activated receptor gamma signaling (AID 588536; active means well fitted curve in the direction sought with a large enough effect in the signal ratio, with a control signal flat, not every such curve was filed as active; the % refers to the signal ratio;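 further: 0% = DMSO basal wells and 100% = rosiglitazone at 2 µM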)
# Conditions: HEK293 PPARg-UAS-bla, beta-lactamase ratio, 16 h, percent of rosiglitazone response, DMSO as zero; series mostly up to 76.7 µM; activation: at the top concentration
# In short: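 Ratiometric blue/green fluorescence (405 nm excitation; 460 and 530 nm emission) from CCF4-loaded HEK293 reporter cells serves as signal. Exposure to test compounds lasts 16 h at 37 C in medium containing 1% charcoal/dextran-treated serum.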
Structure (SMILES),activation,outcome
CC(C)(Oc1ccc(Cl)cc1)C(=O)O,8.98% (inactive),–
CN(C)/N=N/c1nc[nH]c1C(N)=O,-1.72% (inactive),–
Oc1ccc(Cl)cc1Sc1cc(Cl)ccc1O,-12.9% (inactive),–
O=C(O)CCCCC(=O)O,1.18% (inactive),–
CC(C)(C)CC(C)(C)c1ccc(OCCOCC[N+](C)(C)Cc2ccccc2)cc1,-10.5% (inactive),–
Cc1cc(=O)n(-c2ccccc2)n1C,-6.87% (inactive),–
CC(=O)Oc1ccc(C(c2ccc(OC(C)=O)cc2)c2ccccn2)cc1,-8.18% (inactive),–
C[C@H]1C[C@H]2[C@@H]3CCC4=CC(=O)C=C[C@]4(C)[C@@]3(Cl)[C@@H](O)C[C@]2(C)[C@@]1(O)C(=O)CO,-4.5% (inactive),–
CCCCCCc1ccc(O)cc1O,-5.9% (inactive),–
Nc1ccc(C(=O)O)cc1,0.742% (inactive),–
C=CCc1ccc(O)c(OC)c1,–,inactive
CN(C)C(=S)SC(=S)N(C)C,1.08% (inactive),–
O=c1ccc2ccccc2o1,–,inactive

# Molecular target: Peroxisome proliferator-activated receptor gamma (Homo sapiens) (UniProt P37231)
# Experiment: qHTS assay for small molecule antagonists of peroxisome proliferator-activated receptor gamma signaling (AID 588537; active means well fitted inhibition curve with a large enough effect in the signal ratio, with a control signal flat, not every such curve was filed as active; the % refers to the signal ratio; further: potency means the concentration at half of the fitted maximal effect;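 on activity, negative = inhibition: reporter cells co-stimulated with 50 nM rosiglitazone agonist during compound treatment; % of control where 0% means no effect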)
# Conditions: HEK293 PPARg-UAS-bla, beta-lactamase ratio, antagonist mode; series mostly up to 76.8 µM; activity, negative = inhibition: at the top concentration
# In short: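 Antagonist mode, beta-lactamase reporter in HEK293; charcoal/dextran FBS 1%; 3000 cells/well, 37 C 6-6.5 h; cpd titration + rosiglitazone 50 nM final, 16 h 37 C; CCF4, 2 h RT; 460/530 nm; Hill fit → IC50, efficacy.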
Structure (SMILES),"activity, negative = inhibition",Potency
CC(C)(Oc1ccc(Cl)cc1)C(=O)O,7.67% (inactive),–
CN(C)/N=N/c1nc[nH]c1C(N)=O,5.12% (inactive),–
O=C(O)CCCCC(=O)O,-7.28% (inactive),–
O=C1OC(c2ccc(O)cc2)(c2ccc(O)cc2)c2ccccc21,–,39.8 µM (active)
Cc1cc(=O)n(-c2ccccc2)n1C,4.49% (inactive),–
NC(=NCCCCCCN=C(N)/N=C(\N)Nc1ccc(Cl)cc1)/N=C(\N)Nc1ccc(Cl)cc1,-1.98% (inactive),–
C[C@H]1C[C@H]2[C@@H]3CCC4=CC(=O)C=C[C@]4(C)[C@@]3(Cl)[C@@H](O)C[C@]2(C)[C@@]1(O)C(=O)CO,1.06% (inactive),–
Nc1ccc(C(=O)O)cc1,3.21% (inactive),–
C=CCc1ccc(O)c(OC)c1,9.73% (inactive),–
CN(C)C(=S)SC(=S)N(C)C,1.26% (inactive),–
CC(O)(P(=O)(O)O)P(=O)(O)O,1.86% (inactive),–
O=c1ccc2ccccc2o1,5.17% (inactive),–
